# High-throughput results: PubChem, National Center for Advancing Translational Sciences (NCATS)
# HEK293 tox – Cytotoxic Profiling in HEK 293 Cell Line of Diverse Libraries Using Quantitative High-Throughput Screening | AID 1345083, 2018 | HEK 293 viability, ATP luminescence (CellTiter-Glo), 48-72 h | Potency, µM (series often up to 115 µM), for inactives: top-dose activity change, negative = cytotoxicity, actives largely listed as inhibitors | 94,000 compounds, 6.6% hits; note: % is set by controls: 0 for no effect and ±100 for the full control effect; nearly all actives have a fitted effect of over 60% in size
#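 Luminescence from cellular ATP, measured with CellTiter-Glo, indicates HEK 293 viability. Cells plated at 250 cells/well are treated with compound for 48 or 72 hr at 37 degree Celsius before reagent addition.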
# 3T3 cytotox – Cytotoxic Profiling in NIH 3T3 Cell Line of Diverse Libraries Using Quantitative High-Throughput Screening; NIH 3T3 viability, CellTiter-Glo ATP luminescence, 48-72 h; 94,000 compounds, 4.3% hits; Potency, µM (doses to about 96.7 µM), inactives show at the highest dose activity change, negative = cytotoxicity, actives largely listed as inhibitors; note: % is set by controls: 0 for no effect and ±100 for the full control effect; nearly all actives have a fitted effect of over 55% in size
#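 Cytotoxicity was measured by CellTiter-Glo ATP luminescence after 48 or 72 h compound exposure at 37 °C. Mouse NIH 3T3 fibroblasts were seeded at 400 cells/well and dosed by 23 nL pin transfer.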
# FLuc inh-1 – Firefly luciferase inhibition profiling of diverse chemical library using quantitative high-throughput screening. Luciferin 4-monooxygenase (Photinus pyralis), P08659. purified P. pyralis luciferase, luminescence, biochemical. Potency, µM (highest dose often 115 µM), actives largely listed as inhibitors. 76,000 compounds, 2.5% hits. AID 1347043, 2019; note: % is set by controls: 0 for no effect and ±100 for the full control effect; nearly all actives have a fitted effect of over 65% in size
#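 FLuc 10nM, D-luciferin 10uM, ATP 10uM, Mg acetate 10mM, Tris acetate pH 7.5, Tween/BSA; cpd qHTS; enzyme added last; CCD luminescence.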
# NPR1 antag – Natriuretic polypeptide receptor (hNpr1) antagonism - Primary qHTS. Potency, µM (titrated, usually from 46.3 µM), without a hit: at the highest dose activity change, negative = inhibition, hits mostly inhibitors. HEK293 hNpr1 GloSensor cGMP, ANP-stimulated luminescence. 76,000 compounds, 1.6% hits. AID 1347048, 2019; calls by dose curve; note: % is set by controls: 0 for no effect and ±100 for the full control effect; nearly all actives have a fitted effect of over 60% in size
# Target sequence (P16066 whole entry, looked up): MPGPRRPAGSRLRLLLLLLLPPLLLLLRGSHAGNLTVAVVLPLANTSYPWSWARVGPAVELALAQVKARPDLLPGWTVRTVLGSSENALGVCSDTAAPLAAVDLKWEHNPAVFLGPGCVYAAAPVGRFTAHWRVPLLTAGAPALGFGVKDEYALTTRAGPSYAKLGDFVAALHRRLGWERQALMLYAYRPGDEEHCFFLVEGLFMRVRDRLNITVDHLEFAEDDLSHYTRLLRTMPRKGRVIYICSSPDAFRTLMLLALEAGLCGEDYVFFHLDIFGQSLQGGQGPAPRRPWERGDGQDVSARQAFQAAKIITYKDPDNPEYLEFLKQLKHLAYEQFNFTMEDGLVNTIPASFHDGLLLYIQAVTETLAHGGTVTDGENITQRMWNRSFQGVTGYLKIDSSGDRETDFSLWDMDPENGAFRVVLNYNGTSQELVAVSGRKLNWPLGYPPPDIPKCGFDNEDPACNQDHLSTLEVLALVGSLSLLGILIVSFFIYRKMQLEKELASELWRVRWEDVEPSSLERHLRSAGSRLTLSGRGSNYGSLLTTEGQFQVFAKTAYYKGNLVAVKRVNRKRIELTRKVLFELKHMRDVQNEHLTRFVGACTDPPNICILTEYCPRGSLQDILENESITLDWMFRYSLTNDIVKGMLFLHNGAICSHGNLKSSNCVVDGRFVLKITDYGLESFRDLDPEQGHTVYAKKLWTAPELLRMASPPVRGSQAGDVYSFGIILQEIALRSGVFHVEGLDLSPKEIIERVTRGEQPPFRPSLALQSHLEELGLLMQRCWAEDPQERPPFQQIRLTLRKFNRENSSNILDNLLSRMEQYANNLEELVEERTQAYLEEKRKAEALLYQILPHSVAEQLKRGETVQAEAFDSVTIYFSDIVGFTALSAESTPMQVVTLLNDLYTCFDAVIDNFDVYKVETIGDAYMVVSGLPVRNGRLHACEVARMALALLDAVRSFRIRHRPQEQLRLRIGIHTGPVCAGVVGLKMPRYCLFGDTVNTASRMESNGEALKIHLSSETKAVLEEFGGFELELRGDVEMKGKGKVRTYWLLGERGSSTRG
#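 Compound pre-incubated 30 min at room temperature on GloSensor-loaded HEK293 cells stably carrying hNpr1 and the pGS-40F cGMP biosensor. Stimulation uses hNppA at 0.1 nM final; luminescence is taken at baseline and 20 min post-agonist.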
# GPT2 inhibitor – Primary qHTS assay for inhibitors of Glutamate pyruvate transaminase 2 (GPT2); Recombinant GPT2, coupled pyruvate oxidase/HRP Amplex Red fluorescence; Alanine aminotransferase 2 (Homo sapiens), Q8TD30; Potency, µM (top dose mostly 57.7 µM), inactives show at the top dose activity change, negative = inhibition, most hits filed as inhibitors; 100,000 compounds, 0.25% hits; note: % is set by controls: 0 for no effect and ±100 for the full control effect; nearly all actives have a fitted effect of over 60% in size
#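 Fluorescence read-out: pyruvate from GPT2 turnover coupled to pyruvate oxidase, HRP and Amplex Red (0.2mM ThPP, 0.2U/mL PO and HRP, 50uM Amplex final). Substrates 250uM a-KG, 2mM L-alanine; enzyme 10ng/uL; 30 min RT.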
# FLuc SDR no ATP – Firefly luciferase (FLuc-C-HiBiT) SDR gain of signal screen - without ATP; Purified FLuc-C-HiBiT, Nano-Glo HiBiT luminescence, no ATP; Potency, µM (titrated, usually from 32.7 µM), without a hit: top-dose activation (signal gain), hits mostly activators; 1,300 compounds, 7.8% hits; shares compounds with FLuc inh-1; note: nearly all actives have a fitted effect of over 55% in size
# FLuc SDR ATP – Firefly luciferase (FLuc-C-HiBiT) SDR gain of signal screen - plus ATP. purified FLuc-C-HiBiT + ATP, HiBiT complementation luminescence. AID 1963319, 2024. Potency, µM (series often up to 32.7 µM), for the others: at the highest dose activation (gain of signal), actives largely listed as activators. shares compounds with FLuc inh-1. 1,300 compounds, 8.7% hits;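 note: signal reports ligand binding via conformational change of the enzyme rather than luciferase catalysis; % of control where 0% means no effect; nearly all actives have a fitted effect of over 55% in size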
# FLuc inh-2 – Firefly luciferase (FLuc-C-HiBiT) enzymatic inhibition screen - Functional assay; shares compounds with FLuc inh-1; purified FLuc-C-HiBiT enzyme, luciferin luminescence; Potency, µM (titrated, usually from 32.7 µM), for inactives: top-dose activity change, negative = inhibition, usual class: inhibitors; 1,300 compounds, 42% hits; note: % is set by controls: 0 for no effect and ±100 for the full control effect; nearly all actives have a fitted effect of over 70% in size
# * = called active by the depositor; i = inactive; u = inconclusive; x = no result given; [ ] = dose if it differs, or a comment. Rows were chosen to be rich in hits. Some 10% of all compounds tested hit in one or more screens of this group. Unless noted, calls come from the whole dose curve; as a rule, active = well fitted curve in the direction sought with a large enough effect; inconclusive = small, poorly fitted or top-dose-only effect, or another doubt; inactive = no such curve, though single readings can be large; an effect the other way counts as inactive or inconclusive. Potency is the fitted concentration of half-maximal effect.
SMILES,HEK293 tox,3T3 cytotox,FLuc inh-1,NPR1 antag,GPT2 inhibitor,FLuc SDR no ATP,FLuc SDR ATP,FLuc inh-2
Cc1cccc(NC(=O)N2CCC3(CCNC(=O)CC3)CC2)c1,-7.1%,-5.8%,x,x,i,x,x,x
Cc1cccn2c(CC(=O)N[C@H](c3ccccn3)C3CC(O)C3)cnc12 (stereo partly specified),-4.1%,-5.8%,i,0.0%,-19.4%,x,x,x
Cc1ccc(-c2cn3c(n2)CO[C@@H](CNC(=O)c2ccccc2)C3)cc1,u,-8.9%[138 µM],u,0.9%[70.6 µM],-5.8%[88.5 µM],x,x,x
COc1ccc(-c2nnc3ccc(N(C)Cc4ccccc4)nn23)nc1,u,u,i,-6.5%[70.6 µM],-6.7%[88.5 µM],x,x,x
O=C(NCc1ccc(F)cc1Cl)C1CCN(C(=O)c2ncn3c2COC(c2ccccc2)C3)CC1 (stereo unspecified),-2.3%,i,12.6µM*,-11.7%,-16.2%,12.9%,u,u
COc1cccc(-c2cccc(C(=O)N3CCCC3C(=O)N3CCC(c4ccccc4)CC3)c2)c1 (stereo unspecified),u,u,x,x,i,x,x,x
Cc1ccccc1C(=O)N1CCC(C(=O)N2CCC(c3nc4ncccc4[nH]3)CC2)CC1,i,-2.4%,x,x,i,x,x,x
Cc1ccsc1C(=O)NCCn1c(C)cnc1C1CCC1,5.6%,i,i,-15.3%,4.2%,x,x,x
Cc1c(-c2ccccc2F)[nH]c2ccc(CNC(=O)CC3CCC(=O)N3)cc12 (stereo unspecified),35.5µM*,-28.2%,10µM*,0.6%,1.7%,u,13.0%,9.89µM*
Cc1ccccc1C(=O)N1CCCC(C(=O)N2CCCC(c3nc4ccncc4[nH]3)C2)C1 (stereo unspecified),-0.6%,-22.3%,x,x,-2.8%,x,x,x
CC(C)(C)c1ccc(C(=O)Nc2ccc(C(O)[C@H]3COCC(=O)N3Cc3ccccc3)cc2)cc1 (stereo partly specified),u,22.4µM*,11.2µM*,u,-5.1%,15.2%,10.4%,-15.1%
COc1ccc(NC(=O)N2CCc3c(C(=O)N(C)Cc4ccco4)cccc32)cc1,u,-26.8%,3.98µM*,u,2.3%,u,2.48µM*,1.76µM*
CC(=O)c1ccc(NS(=O)(=O)c2cccc(S(=O)(=O)c3ccc(Cl)cc3)c2)cc1,x,x,x,x,x,13.9%,8.6%,-9.9%
Cc1ccc(Nc2ccnc(N3CCCC3C(=O)NCc3cccc(Cl)c3)n2)cc1 (stereo unspecified),u,u,x,x,-18.1%,x,x,x
CCOc1ncccc1C(=O)OCC(=O)Nc1ccc(-c2nc3ccc(C)cc3s2)cc1,x,x,x,x,x,21.9%[65.7 µM],19.2%[65.7 µM],u
COc1ccc(Nc2ccnc(N3CCCC(C(=O)N4CCC(c5ccccc5)CC4)C3)n2)cc1 (stereo unspecified),u,u,x,x,-10.4%,x,x,x
O=C(c1ccccc1Cl)N1CCCC(C(=O)N2CCC(c3nc4ncccc4[nH]3)CC2)C1 (stereo unspecified),3.3%,-10.0%,x,x,-1.7%,x,x,x
COc1ccc(-c2cc(N3CCC(NC(=O)c4cc(Cl)ccc4F)C3)n[nH]2)cc1 (stereo unspecified),u,u,i,-11.0%,-23.5%,x,x,x
COc1cccc(-c2cc(C(=O)O)cc(S(=O)(=O)N3CCSCC3)c2)c1,2.6%,u,i,11.0%,-14.6%,x,x,x
COc1ccc(NC(=O)N2CCc3c(C(=O)NCCN4CCCCCC4)cccc32)cc1,u,-23.1%,1.58µM*,10µM*,2.2%,u,0.785µM*,0.556µM*
O=C1CC2(CCN(C(=O)C3CCCN(C(=O)NC4CCCC4)C3)CC2)Oc2ccccc2N1 (stereo unspecified),u,-31.4%,x,x,i,x,x,x
O=C(Nc1ccc(F)cc1)c1nc2sccn2c1-c1ccc(F)cc1,u,u,x,x,3.0%[88.5 µM],x,x,x
COc1ccc(NC(=O)c2cc3c(=O)[nH]c(C)cn3n2)cc1OC,u,-19.0%,7.08µM*,0.0%,i,u,u,9.89µM*
O=C(Nc1cccnc1)c1cc(-c2ccc(Cl)cc2)on1,x,x,x,x,x,14.7%,13.7%,u
CNc1ccc(-c2nc3ccccc3s2)cc1,x,x,x,x,x,1.76µM*,1.11µM*,0.0785µM*
SMILES,HEK293 tox,3T3 cytotox,FLuc inh-1,NPR1 antag,GPT2 inhibitor,FLuc SDR no ATP,FLuc SDR ATP,FLuc inh-2
c1ccc(-c2ccc3ncc(Nc4ccc(N5CCOCC5)cc4)n3n2)cc1,u,u,i,2.2%[70.6 µM],i,x,x,x
O=C(NCCC1CCCCC1)c1c[nH]c2ncccc12,70.8µM*,u,5.62µM*,u,-25.5%[88.5 µM],u,18.3%[49.3 µM],18µM*
COC(=O)N1CCCC1C(=O)N1CCC(N2Cc3ccccc3C2=O)CC1 (stereo unspecified),-6.8%,-2.2%,x,x,i,x,x,x
Cc1cccc(N2CCN(C(=O)CSCc3ccc(F)cc3)CC2)c1C,x,x,x,x,x,11.9%,8.5%,-7.7%
O=C(C1CCCN1c1nccc(Nc2ccccc2F)n1)N1CCC(c2ccccc2)CC1 (stereo unspecified),u,u,x,x,i,x,x,x
COc1cc(NC(=O)Cn2cccc2-c2nc(-c3ccc(F)cc3)no2)cc(OC)c1,u,i,i,3.1%,4.9%,x,x,x
CCOc1ccccc1NC(=O)Nc1cccc(-c2ccc(N3CCOCC3)nn2)c1,25.1µM*,u,2.82µM*,-25.3%,1.4%,28.4%,u,3.94µM*
O=C(NC1CCCCCC1)C1CCN(C(=O)c2ncn3c2COC(c2ccccc2)C3)CC1 (stereo unspecified),11.2%,i,12.6µM*,-2.3%,i,13.3%,u,7.85µM*
Cc1ccc(-c2nc(C)c(CCNC(=O)c3cccs3)s2)cc1,x,x,x,x,x,12.1%,9.4%,u
